Sfp inh: inhibitors of Bacillus subtilis Sfp phosphopantetheinyl transferase. Q9F4F7. Biochemical Sfp PPTase activity, qHTS. Potency, µM, without a hit: largest response in the series, negative = inhibition, usual class: inhibitors. 310,000 compounds, 3.5% hits. AID 1490;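 also: the enzyme is Sfp with the accession as filed and its product quenches rhodamine fluorescence; 0% = enzyme reaction without inhibitor and -100% = no enzyme wells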
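Compounds were incubated with enzyme (final 15 nM) for 15 min at room temperature before substrate addition started the reaction. Fluorescence at 525 nm excitation, 598 nm emission was recorded immediately and after 30 minutes.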
G9a inh: G9a (human) methyltransferase inhibition; Q96KQ7; G9a H3K9 monomethylation, AlphaScreen, 2 h; Potency, µM (series often up to 102 µM), inactives show at the highest dose activity, negative = inhibition, most hits filed as inhibitors; 350,000 compounds, 8.8% hits; AID 504332; also: % is scaled to controls: 0 for no effect and ±100 for the full control effect; nearly all actives have a fitted effect of over 75% in size
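Quantitative HTS format: methyltransferase activity on a biotin-tagged H3K9 peptide is measured by AlphaScreen, using a rabbit anti-monomethyl-H3K9 antibody with streptavidin donor and anti-IgG acceptor beads. Final levels are 20 nM enzyme, 500 nM peptide, 20 uM SAM; 2 h RT.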
JMJD2A Tudor: JMJD2A Tudor domain (human) inhibition. AlphaScreen JMJD2A-Tudor / H3K4me3 peptide binding. AID 504339. 390,000 compounds, 4.4% hits. O75164. Potency, µM (top dose mostly 114 µM), for inactives: at the top dose activity change, negative = inhibition, usual class: inhibitors; also: % is scaled to controls: 0 for no effect and ±100 for the full control effect; nearly all actives have a fitted effect of over 50% in size
HP1b chromo inh: inhibitors of HP1-beta chromodomain binding to methylated histone tails. P83916. AlphaScreen HP1-beta / biotin-H3K9me3 peptide binding. Potency, µM (series often up to 114 µM), for inactives: at the highest dose activity change, negative = inhibition, usual class: inhibitors. 390,000 compounds, 0.56% hits. AID 540317; also: nearly all actives have a fitted effect of over 70% in size
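AlphaScreen: HP1-beta (50 nM) preformed 30 min with biotin-H3(1-18)K9me3 peptide (50 nM) in PBS pH 7.4, 0.01% Tween-20. Compound added for 30 min at RT, then streptavidin donor/nickel chelate acceptor beads (10 ug/mL) for 30 min.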
TDP1 block: inhibitors of human tyrosyl-DNA phosphodiesterase TDP1; Q9NUW8; recombinant TDP1, AlphaScreen DNA substrate cleavage; 350,000 compounds, 0.28% hits; Potency, µM (highest dose often 130 µM), inactives show top-dose activity change, negative = inhibition, most hits filed as inhibitors; also: % is scaled to controls: 0 for no effect and ±100 for the full control effect; nearly all actives have a fitted effect of over 40% in size
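Compounds were preincubated with Tdp1 (1 nM final) for 15 min at room temperature before substrate (15 nM final) started a 5 min reaction; beads (10 ug/ml final) were then added for 10 min before AlphaScreen detection.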
BAZ2B block: blocks human BAZ2B | 360,000 compounds, 4.4% hits | AID 504333 | Potency, µM (top dose mostly 114 µM), inactives show at the top dose activity change, negative = inhibition, most hits filed as inhibitors | AlphaScreen BAZ2B-H3K14Ac peptide displacement; also: % is scaled to controls: 0 for no effect and ±100 for the full control effect; nearly all actives have a fitted effect of over 60% in size
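AlphaScreen displacement of biotin-H3(5-23)K14Ac peptide (50 nM final) from BAZ2B (50 nM final) in PBS pH 7.4, 0.01% Tween-20; complex preformed 30 min RT, then compounds (top 110 uM) 30 min RT, beads 20 min dark.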
An asterisk follows results filed as active; u = inconclusive; x = no result given; ! = a repeat was not active; [ ] = dose if it differs, or a comment. Hits are enriched below; roughly 12% of the tested compounds scored in any of these assays. Calls follow the shape of the dose curve; as a rule, active = well fitted curve in the direction sought with a large enough effect; inconclusive = small, poorly fitted or top-dose-only effect, or another doubt; inactive = no such curve, though single readings can be large; an effect the other way counts as inactive or inconclusive. Potency is read from the fitted curve at half-maximal effect.

SMILES	Sfp inh	G9a inh	JMJD2A Tudor	HP1b chromo inh	TDP1 block	BAZ2B block
C[C@H](NC(=O)[C@@H](N)Cc1ccc(O)cc1)C(=O)N[C@@H](Cc1ccccc1)C(=O)N[C@@H](Cc1ccccc1)C(N)=O	-8%	19%[59 µM]	x	x	2%	x
C/C1=C/C(=O)O[C@@H]2C[C@@H](CC[C@H](C)/C=C\CC1)O[C@@](O)(C1CSC(=O)N1)C2 (stereo partly specified)	18%	x	x	x	3%	x
C[C@](O)(CS(=O)(=O)c1ccc(F)cc1)C(=O)Nc1ccc(C#N)c(C(F)(F)F)c1	12%	u	x	x	x	x
O=C1/C(=C/c2ccccc2Cl)N2CCC1CC2	-4%	-20%	-1%[11.4 µM]	6%	x	-10%
COc1cccc(CNC(=O)c2cccc(S(=O)(=O)N3CCN(C)CC3)c2)c1	13%	40µM*	-10%	-1%	2%	-9%
CN1CCC[C@@H]1c1cccnc1	22%	-43%[59 µM]	x	x	11%	x
C=C1[C@@H]2C[C@]3(C(CC2=O)[C@]24C5C[C@H]3[C@H]2N(CC)C[C@]5(C)CC[C@@H]4O)[C@@H]1O (stereo partly specified)	20%	x	x	x	8%	x
ClC1=C(Cl)C(Cl)=C(Cl)C1=C/C=C/c1ccccc1	-9%	3.2µM*	5.6µM*	6.3µM*	8%	3.5µM*
COC(=O)c1ccc(NS(=O)(=O)NC(=O)c2cn(C)c3ccccc23)cc1	23%	79µM*	-13%	12%[57 µM]	5%	u
CC(C)c1ccc(-n2c(O)c(/C=N/NC(=O)c3ccncc3)c(=O)[nH]c2=O)cc1	6%	18µM*	u	31%	11%	u
c1ccc(N2CC3(CCNCC3)C2)nc1	-22%	-8%[12.7 µM]	x	x	x	x
C[C@@H]1Cc2c(Cl)cc(C(=O)N[C@H](Cc3ccccc3)C(=O)O)c(O)c2C(=O)O1	6%	x	x	x	5%	x
CN(C)c1ccc(C=C2C=CC=C2)cc1	x	x	18µM*	22µM*	x	x
CN(C(=O)COc1nc2ccccc2s1)c1ccccc1	-5%	x	x	x	2%	x
O=C=NC1CCCCC1	x	x	x	x	8%	x
O=C1NC(=O)C(=Cc2coc3ccccc3c2=O)C(=O)N1	40µM*	35µM*	-22%	-2%	-2%	x
COC(=O)c1ccc(CN2CCN(Cc3ccccc3)CC2)cc1	3%	-6%[59 µM]	79µM*	4%	-1%	-10%
CCCN(CCC)CCc1ccc(O)c(O)c1	-24%	20µM*!	x	x	-7%	x
S=c1[nH]nc(-c2cccs2)n1C1CCCCC1	u	x	6.3µM*	10%	1%	-4%
O=c1[nH]c(O)c(/C=C2\C=NN=C2c2ccccc2)c(=O)[nH]1	50µM*	50µM*	-14%	20%	-9%	8%
COc1ccc(OC)c(CNCCc2ccc(OC)c(OC)c2)c1	-8%	x	18µM*	-33%	x	u
CCCCCCCCCC[N+](C)(C)CCCCCCCCCC	u	7%[59 µM]	x	x	2%	x
OCC(CBr)(CBr)CBr	x	2%[0.501 µM]	-17%	27%	-5%	0%
COc1cc2c3cc1Oc1cc(ccc1O)C[C@@H]1c4c(cc(OC)c(O)c4Oc4ccc(cc4)C[C@H]3N(C)CC2)CCN1C	-5%	u	u	-6%	6%	45µM*
CN1C(=O)C(=Cc2ccc(N3CCOCC3)o2)C(=O)N(C)C1=O	u	u	0%	16%	3%	-27%
SMILES	Sfp inh	G9a inh	JMJD2A Tudor	HP1b chromo inh	TDP1 block	BAZ2B block
N[C@]1(C(=O)O)CC[C@@H](C(=O)O)C1 (racemic)	56µM*!	u	x	x	-9%	x
CC1OC(O[C@@H]2C(O)CC(O[C@@H]3C(O)C[C@@H](OC4CC[C@]5(C)[C@H](CC[C@H]6[C@@H]5CC[C@]5(C)C(C7=CC(=O)OC7)C(O)C[C@@]65O)C4)OC3C)OC2C)CC(O)C1O (stereo partly specified)	-10%	x	x	x	14%[56.1 µM]	x
COc1ccc2cc1Oc1ccc(cc1)C[C@H]1c3cc(c(OC)cc3CCN1C)Oc1c(OC)c(OC)cc3c1[C@H](C2)N(C)CC3	-1%	-37%[59 µM]	50µM*	-22%	11%	-32%
CCN1C[C@@]2(COC)CC[C@H](O)[C@@]34[C@@H]2C[C@@H]([C@@H]13)[C@]1(O)C[C@@H](OC)C2C[C@H]4[C@H]1[C@H]2OC(C)=O	13%	26%[21.5 µM]	x	x	10%[21 µM]	x
COc1ccc(CNCCc2cccc(F)c2)c2ccccc12	u	x	x	x	5%	u
CCCCC/C=C\C/C=C\C/C=C\CCCCC(=O)NCCc1ccc(O)c(O)c1	11%	x	x	x	6%	x
Cc1cc(C=C2C(=O)N(C)C(=S)N(C)C2=O)c(C)n1C1CCCC1	56µM*	11µM*	u	-11%	8%	u
CCN(CC)c1ccc(N=Cc2c(O)n(-c3ccc(OC)cc3)c(=O)[nH]c2=O)cc1	u	50µM*	3%	10%	-1%	0%
CCOC(=O)c1ccc(NC(=O)C2C3C=CC(O3)C2C(=O)O)cc1 (stereo unspecified)	1%	35µM*	x	x	-1%	-3%
O=c1[nH]cnc2nc(-c3ccc(N(CCCl)CCCl)cc3)[nH]c12	x	x	-21%	9%[57 µM]	x	x
Cc1cc(/C=C2\C(=O)NC(=S)N(C)C2=O)c(C)n1C1CCCCC1	u	u	-15%	21%	1%	-21%
CCC(/C=C/C(C)C1CCC2C3CC=C4CC(O)CC[C@@]4(C)C3CC[C@@]12C)C(C)C (stereo partly specified)	31%	x	x	x	2%	x
O=c1c2ccccc2nc(/C=C/c2ccccc2)n1-c1ccc(O)cc1	11%	5%	-22%	1%	x	-21%
CCC(C)N1C(=O)/C(=C/c2ccc3c(c2)CCN3CCCCl)C(=O)NC1=S (stereo unspecified)	u	13µM*	50µM*	u	0%	50µM*
CC(C)(C)C(O)C(Oc1ccc(-c2ccccc2)cc1)n1cncn1 (stereo unspecified)	-16%	x	x	x	23%	x
CCCCCn1c(=O)c(C(=O)Nc2ccccc2N)c(O)c2ccccc21	-4%	30%	1%	47%	x	2%
CN1Cc2c(ccc3c2OCO3)[C@@H]2[C@@H](O)Cc3cc4c(cc3[C@@H]21)OCO4	10%	21%[21.5 µM]	x	x	14%[21 µM]	x
O=C1NC(=O)N(Cc2ccccc2)C(=O)/C1=C\c1ccco1	-29%	35µM*	u	u	-6%	40µM*
COC(=O)C1=Nc2ccccc2/C1=C\c1c(O)n(-c2cc(OC)ccc2OC)c(=O)[nH]c1=O	u	u	-15%[57.1 µM]	u	u	79µM*
